According to PubChem BioAssay (Tox21):
Where “and” joins values, the source holds several entries; their conditions need not be identical. Equal values may be shown once. Records with an inconclusive call do not appear. The source holds several records for some structures; these can differ, active in one and inactive in another. Calls of active or inactive are those of the source. Unless noted, the call rests on the fitted dose curve; in most records, active means well fitted curve in the direction sought with a large enough effect in the repeat runs; inconclusive means weak or mixed curves; inactive means no such curve, though single readings can be large; an effect the other way counts as inactive or inconclusive.

Experiments:
[1] = molecular target: Acetylcholinesterase (Homo sapiens) (UniProt P22303); experiment: Acetylcholinesterase (AChE) small molecule antagonists: enzyme-based qHTS assay (AID 1347397; calls by dose curve; further: nearly all actives have a fitted effect of over 55% in size); settings: Potency: AChE enzyme activity inhibition; outcome: AChE enzyme activity inhibition
Acetylcholinesterase (Homo sapiens), sequence (P22303 whole entry, looked up): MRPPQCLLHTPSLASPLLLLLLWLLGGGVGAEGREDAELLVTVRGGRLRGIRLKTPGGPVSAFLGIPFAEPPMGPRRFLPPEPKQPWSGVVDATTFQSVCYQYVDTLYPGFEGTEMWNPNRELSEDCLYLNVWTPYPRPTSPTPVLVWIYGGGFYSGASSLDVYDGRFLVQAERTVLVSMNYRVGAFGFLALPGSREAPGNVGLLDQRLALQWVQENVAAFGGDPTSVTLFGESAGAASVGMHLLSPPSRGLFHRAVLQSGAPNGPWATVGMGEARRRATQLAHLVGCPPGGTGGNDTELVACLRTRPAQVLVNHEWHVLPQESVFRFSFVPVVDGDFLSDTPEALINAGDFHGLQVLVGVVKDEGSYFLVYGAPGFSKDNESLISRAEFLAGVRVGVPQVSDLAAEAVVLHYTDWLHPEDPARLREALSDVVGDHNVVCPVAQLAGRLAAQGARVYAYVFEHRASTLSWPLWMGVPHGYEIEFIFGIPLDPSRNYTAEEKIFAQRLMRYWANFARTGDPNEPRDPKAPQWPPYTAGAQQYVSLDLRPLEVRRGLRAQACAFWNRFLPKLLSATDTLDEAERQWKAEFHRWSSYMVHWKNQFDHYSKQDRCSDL
Procedure, shortened: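 Compound or DMSO vehicle was pin-transferred onto recombinant human AChE (50 mU/mL as dispensed) and left 30 min at room temperature. Acetylthiocholine with DTNB then started the reaction, read colorimetrically 10 min later.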

[2] = molecular target: Acetylcholinesterase (Homo sapiens) (UniProt P22303); experiment: Acetylcholinesterase (AChE) small molecule antagonists: fluorescence cell-based qHTS assay (AID 1347398; calls by dose curve; further: nearly all actives have a fitted effect of over 50% in size); settings: Potency: AChE activity; outcome: AChE activity
Procedure, shortened: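 Using neuroblastoma SH-SY5Y cells as the enzyme source, test chemicals are preincubated 30 min at 37 C; AChE-driven acetylthiocholine cleavage is then quantified by thiocholine-dependent Thiolite Green fluorescence after 40 min at room temperature.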

[3] = molecular target: Acetylcholinesterase (Homo sapiens) (UniProt P22303); experiment: Acetylcholinesterase (AChE) small molecule antagonists: enzyme-based qHTS assay with human liver microsomes (AID 1347399; calls by dose curve; further: nearly all actives have a fitted effect of over 60% in size); settings: Potency: qHTS inhibition; outcome: qHTS inhibition
Procedure, shortened: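 Recombinant human AChE (50 mU/mL in the enzyme mix) and human liver microsomes (0.25 mg/mL final) were preincubated with compound and NADPH (0.25 mg/mL final) for 30 min at 37 C. Acetylthiocholine/DTNB was then added; thiocholine was read colorimetrically after 10 min at room temperature.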

[4] = molecular target: Cytochrome P450 2D6 (Homo sapiens) (UniProt P10635); experiment: Cytochrome P450 Family 2 Subfamily D Member 6 (CYP2D6) small molecule antagonists: luciferase reporter qHTS assay (AID 1671196); further: nearly all actives have a fitted effect of over 50% in size; on activity change, negative = inhibition: series mostly up to about 120 µM
Cytochrome P450 2D6 (Homo sapiens), sequence (P10635 whole entry, looked up): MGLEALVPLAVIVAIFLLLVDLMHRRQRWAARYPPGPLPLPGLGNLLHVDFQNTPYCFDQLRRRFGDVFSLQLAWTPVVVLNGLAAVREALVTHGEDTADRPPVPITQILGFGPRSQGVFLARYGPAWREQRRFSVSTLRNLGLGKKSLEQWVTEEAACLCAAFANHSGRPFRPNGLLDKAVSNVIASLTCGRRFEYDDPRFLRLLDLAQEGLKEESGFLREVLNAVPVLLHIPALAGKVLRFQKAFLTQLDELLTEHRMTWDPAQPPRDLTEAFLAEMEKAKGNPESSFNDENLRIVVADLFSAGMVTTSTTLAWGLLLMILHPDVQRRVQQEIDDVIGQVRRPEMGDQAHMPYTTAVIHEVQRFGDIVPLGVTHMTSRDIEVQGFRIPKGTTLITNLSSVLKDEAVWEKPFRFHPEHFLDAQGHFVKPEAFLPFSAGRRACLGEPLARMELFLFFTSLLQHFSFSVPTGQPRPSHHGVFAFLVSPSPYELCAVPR
Procedure, shortened: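 Enzyme and proluciferin substrate were first combined with test chemical for 10 min at room temperature. Adding NADPH regeneration solution started a 1 h reaction, stopped with luciferin detection reagent and read by luminescence 20 min later.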

[5] = molecular target: Cytochrome P450 2C9 (Homo sapiens) (UniProt P11712); experiment: Cytochrome P450 Family 2 Subfamily C Member 9 (CYP2C9) small molecule antagonists: luciferase reporter qHTS assay (AID 1671198); further: nearly all actives have a fitted effect of over 50% in size; on activity change, negative = inhibition: series mostly up to about 120 µM
Cytochrome P450 2C9 (Homo sapiens), sequence (P11712 whole entry, looked up): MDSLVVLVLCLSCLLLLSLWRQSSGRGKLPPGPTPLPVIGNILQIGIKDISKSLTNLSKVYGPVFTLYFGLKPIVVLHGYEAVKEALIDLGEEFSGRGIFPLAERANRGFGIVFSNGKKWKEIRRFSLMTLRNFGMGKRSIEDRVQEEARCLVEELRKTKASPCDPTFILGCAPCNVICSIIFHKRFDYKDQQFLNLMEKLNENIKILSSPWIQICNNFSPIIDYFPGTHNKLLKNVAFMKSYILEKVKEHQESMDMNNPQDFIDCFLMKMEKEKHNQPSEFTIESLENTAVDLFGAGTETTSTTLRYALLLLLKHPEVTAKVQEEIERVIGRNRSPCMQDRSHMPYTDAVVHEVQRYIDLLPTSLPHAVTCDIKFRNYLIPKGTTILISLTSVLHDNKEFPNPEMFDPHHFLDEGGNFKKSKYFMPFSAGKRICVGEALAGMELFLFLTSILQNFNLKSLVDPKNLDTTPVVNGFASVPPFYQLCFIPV
Procedure, shortened: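 CYP2C9 activity was measured with a P450-Glo proluciferin substrate. Enzyme–substrate mix was held with compound for 10 min at room temperature, then NADPH regeneration solution was added for 1 h at 37C. Luciferin product was read as luminescence.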

[6] = molecular target: Voltage-gated inwardly rectifying potassium channel KCNH2 (Homo sapiens) (UniProt Q12809); experiment: Human Ether-a-go-go-Related Gene (hERG) channel small molecule antagonists: fluorescence cell-based qHTS assay (AID 1671200); further: nearly all actives have a fitted effect of over 50% in size;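 on activity change, negative = inhibition: hERG-expressing U2OS cells given a thallium stimulus after FluxOR II dye loading; series mostly up to about 77 µM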
Voltage-gated inwardly rectifying potassium channel KCNH2 (Homo sapiens), sequence (Q12809 whole entry, looked up): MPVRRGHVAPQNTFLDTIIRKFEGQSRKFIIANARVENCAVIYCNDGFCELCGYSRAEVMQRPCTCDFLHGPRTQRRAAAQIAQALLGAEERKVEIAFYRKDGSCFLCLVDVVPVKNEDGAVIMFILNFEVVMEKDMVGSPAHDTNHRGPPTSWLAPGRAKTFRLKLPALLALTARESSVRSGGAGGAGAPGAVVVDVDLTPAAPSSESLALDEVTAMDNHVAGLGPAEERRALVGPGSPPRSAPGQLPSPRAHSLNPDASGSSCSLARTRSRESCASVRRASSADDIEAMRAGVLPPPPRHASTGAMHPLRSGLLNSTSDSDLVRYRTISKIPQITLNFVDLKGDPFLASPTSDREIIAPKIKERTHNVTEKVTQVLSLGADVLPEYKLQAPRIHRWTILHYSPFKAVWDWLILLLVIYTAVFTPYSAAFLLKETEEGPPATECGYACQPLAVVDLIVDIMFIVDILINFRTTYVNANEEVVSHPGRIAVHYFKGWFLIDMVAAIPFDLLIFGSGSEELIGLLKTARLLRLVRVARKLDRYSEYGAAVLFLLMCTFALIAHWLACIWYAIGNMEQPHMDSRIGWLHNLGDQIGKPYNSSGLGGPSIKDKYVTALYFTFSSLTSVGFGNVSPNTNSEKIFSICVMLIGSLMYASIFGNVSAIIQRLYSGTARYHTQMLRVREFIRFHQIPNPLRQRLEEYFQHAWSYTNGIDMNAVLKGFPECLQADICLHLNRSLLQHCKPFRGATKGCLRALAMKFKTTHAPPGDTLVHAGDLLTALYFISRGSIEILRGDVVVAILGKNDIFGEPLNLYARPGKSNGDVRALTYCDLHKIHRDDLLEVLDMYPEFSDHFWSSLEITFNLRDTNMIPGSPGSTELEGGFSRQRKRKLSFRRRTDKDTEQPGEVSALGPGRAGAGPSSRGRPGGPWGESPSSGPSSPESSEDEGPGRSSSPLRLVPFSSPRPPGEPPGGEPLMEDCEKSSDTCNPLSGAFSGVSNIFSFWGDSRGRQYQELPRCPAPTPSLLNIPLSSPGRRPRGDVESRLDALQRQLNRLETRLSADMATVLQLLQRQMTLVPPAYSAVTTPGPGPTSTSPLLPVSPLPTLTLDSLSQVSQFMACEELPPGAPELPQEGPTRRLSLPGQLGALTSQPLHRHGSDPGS
Procedure, shortened: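 First, 1000 cells per well are seeded and cultured overnight at 37 C. Next, FluxOR II dye is loaded for 1 h at room temperature, protected from light. After 10 more minutes, stimulus is added and fluorescence is read.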

[7] = molecular target: Cytochrome P450 3A4 (Homo sapiens) (UniProt P08684); experiment: Cytochrome P450 Family 3 Subfamily A Member 4 (CYP3A4) small molecule antagonists: luciferase reporter qHTS assay (AID 1671201); further: nearly all actives have a fitted effect of over 50% in size; on activity change, negative = inhibition: series mostly up to about 120 µM
Cytochrome P450 3A4 (Homo sapiens), sequence (P08684 whole entry, looked up): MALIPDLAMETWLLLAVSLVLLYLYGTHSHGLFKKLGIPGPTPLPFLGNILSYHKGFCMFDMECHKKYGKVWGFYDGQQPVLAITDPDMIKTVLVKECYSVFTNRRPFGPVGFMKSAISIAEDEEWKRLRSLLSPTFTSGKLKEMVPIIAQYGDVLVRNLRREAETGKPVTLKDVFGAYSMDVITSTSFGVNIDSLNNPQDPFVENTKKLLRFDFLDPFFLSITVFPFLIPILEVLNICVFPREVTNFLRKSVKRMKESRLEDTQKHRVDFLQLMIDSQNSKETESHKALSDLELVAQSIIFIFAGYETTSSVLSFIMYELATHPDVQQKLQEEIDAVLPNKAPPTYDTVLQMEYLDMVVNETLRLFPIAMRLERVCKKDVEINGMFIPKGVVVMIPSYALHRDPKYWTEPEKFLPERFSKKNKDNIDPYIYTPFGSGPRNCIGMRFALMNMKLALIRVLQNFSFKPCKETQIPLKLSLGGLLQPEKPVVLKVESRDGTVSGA
Procedure, shortened: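 Enzyme and proluciferin substrate are mixed with test chemicals for 10 min, then NADPH regeneration system drives turnover for 1 h at room temperature. A detection reagent halts the reaction; luminescence after 20 min gives relative activity.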

[8] = molecular target: Cytochrome P450 1A2 (Homo sapiens) (UniProt P05177); experiment: Cytochrome P450 Family 1 Subfamily A Member 2 (CYP1A2) small molecule antagonists: luciferase reporter qHTS assay (AID 1671199); further: nearly all actives have a fitted effect of over 50% in size; on activity change, negative = inhibition: series mostly up to about 120 µM
Cytochrome P450 1A2 (Homo sapiens), sequence (P05177 whole entry, looked up): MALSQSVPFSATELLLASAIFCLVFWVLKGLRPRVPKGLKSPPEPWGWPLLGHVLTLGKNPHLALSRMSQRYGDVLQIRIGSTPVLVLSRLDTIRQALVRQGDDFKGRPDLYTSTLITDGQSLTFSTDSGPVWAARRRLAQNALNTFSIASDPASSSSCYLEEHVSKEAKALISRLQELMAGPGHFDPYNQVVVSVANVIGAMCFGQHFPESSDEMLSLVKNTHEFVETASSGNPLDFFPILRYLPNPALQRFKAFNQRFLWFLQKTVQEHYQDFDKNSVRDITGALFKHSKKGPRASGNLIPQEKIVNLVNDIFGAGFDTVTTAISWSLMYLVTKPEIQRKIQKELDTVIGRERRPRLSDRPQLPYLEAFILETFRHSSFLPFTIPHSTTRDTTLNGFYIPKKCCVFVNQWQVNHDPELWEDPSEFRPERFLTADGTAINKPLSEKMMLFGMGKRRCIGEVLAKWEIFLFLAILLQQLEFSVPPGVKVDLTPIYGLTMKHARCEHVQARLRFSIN
Procedure, shortened: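 Compounds were incubated with CYP1A2 and a luminogenic proluciferin substrate for 10 min at room temperature before the reaction was started with NADPH regeneration solution. After 1 h, detection reagent was added and light output, proportional to CYP activity, was recorded.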

[9] = molecular target: Cytochrome P450 2C19 (Homo sapiens) (UniProt P33261); experiment: Cytochrome P450 Family 2 Subfamily C Member 19 (CYP2C19) small molecule antagonists: luciferase reporter qHTS assay (AID 1671197); further: nearly all actives have a fitted effect of over 65% in size; on activity change, negative = inhibition: series mostly up to about 120 µM
Cytochrome P450 2C19 (Homo sapiens), sequence (P33261 whole entry, looked up): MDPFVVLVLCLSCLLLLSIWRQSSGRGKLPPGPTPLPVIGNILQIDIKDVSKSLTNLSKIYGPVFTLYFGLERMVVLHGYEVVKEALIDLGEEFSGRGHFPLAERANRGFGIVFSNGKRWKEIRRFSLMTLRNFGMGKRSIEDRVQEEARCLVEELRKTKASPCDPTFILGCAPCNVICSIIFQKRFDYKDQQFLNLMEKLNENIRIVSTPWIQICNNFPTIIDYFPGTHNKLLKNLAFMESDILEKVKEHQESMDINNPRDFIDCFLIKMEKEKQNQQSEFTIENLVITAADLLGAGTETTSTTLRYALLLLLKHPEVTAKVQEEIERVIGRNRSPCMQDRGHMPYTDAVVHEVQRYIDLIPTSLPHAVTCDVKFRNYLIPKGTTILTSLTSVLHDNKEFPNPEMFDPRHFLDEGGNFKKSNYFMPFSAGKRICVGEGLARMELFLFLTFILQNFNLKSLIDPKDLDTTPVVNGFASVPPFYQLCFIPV
Procedure, shortened: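 Inhibition of CYP2C19 was scored from loss of luminescence in a P450-Glo proluciferin substrate assay, NADPH-started and run 1 h at 37C, with ketoconazole as positive control.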
On the % scale 0 is the no-effect control and ±100 the full control effect; potency means the concentration at half of the fitted maximal effect.

O=C(O)c1c(Cl)ccc2cc(Cl)cnc12
inactive: Potency [1] | Potency [2] | Potency [3] | Potency [4] | Potency [6] | Potency [7]
active: Potency [5] 79.6 µM

Cc1ccc2cc(C)ccc2c1
inactive: Potency [1] | Potency [2] | Potency [3] | Potency [4] | Potency [5] | Potency [6] | Potency [7]

COc1ccc(C=O)cc1O
inactive: Potency [1] | Potency [2] | Potency [3] | Potency [4] | Potency [5] | Potency [6] | Potency [7]

CCCCCCCCBr
inactive: Potency [1] | Potency [2] | Potency [3] | Potency [4] | Potency [5] | Potency [6] | Potency [7]

C[C@H]1CCCC(=O)CCC/C=C/c2cc(O)cc(O)c2C(=O)O1
inactive: Potency [1] | Potency [2] | Potency [3] | Potency [6]
active: Potency [4] 54.3 µM | Potency [5] 4.84 µM and 7.34 µM | Potency [8] 21.6 µM and 13.1 µM | Potency [7] 122 nM and 184 nM

C=C(Cl)CSC(=S)N(CC)CC
active: Potency [5] 38.9 µM | Potency [8] 9.77 µM | Potency [6] 53.5 µM
inactive: Potency [1] | Potency [2] | Potency [3] | Potency [4]

O=C/C=C/c1ccco1
inactive: Potency [1] | Potency [2] | Potency [3] | Potency [4] | Potency [5] | Potency [8] | Potency [6] | Potency [7]

CC(=O)CN(CC(C)=O)N=O
inactive: Potency [1] | Potency [2] | Potency [3] | Potency [4] | Potency [5] | Potency [6] | Potency [7]

NCCOS(=O)(=O)O
inactive: Potency [1] | Potency [2] | Potency [3] | Potency [4] | Potency [5] | Potency [8] | Potency [6] | Potency [7]

Clc1cc2c(cc1Cl)Oc1cc(Cl)c(Cl)cc1O2
inactive: activity change, negative = inhibition [1] 0.681% [at 0.435 µM] | activity change, negative = inhibition [2] 4.87% [at 0.439 µM] | activity change, negative = inhibition [3] -0.563% [at 0.435 µM] | activity change, negative = inhibition [4] -1.99% [at 0.435 µM] | activity change, negative = inhibition [5] 2.52% [at 0.435 µM] | activity change, negative = inhibition [6] 4.67% [at 0.29 µM] | activity change, negative = inhibition [7] -0.782% [at 0.435 µM]

CCOP(=O)(CN(CCO)CCO)OCC
inactive: Potency [1] | Potency [2] | Potency [3] | Potency [4] | Potency [5] | Potency [6] | Potency [7]

O=C(NC(O)C(Cl)(Cl)Cl)NC(O)C(Cl)(Cl)Cl (configuration not stated)
inactive: Potency [1] | Potency [2] | Potency [3] | Potency [4] | Potency [5] | Potency [8] | Potency [6] | Potency [7]

O=C1C2CC=CCC2C(=O)N1SC(Cl)(Cl)Cl (configuration not stated)
active: Potency [4] 78.3 µM | Potency [5] 31.6 µM and 4.94 µM | Potency [8] 31.6 µM and 22.1 µM
inactive and 48.2 µM (active): Potency [6]
inactive: Potency [1] | Potency [2] | Potency [3] | Potency [7]

COP(=O)(OC)O/C(C)=C/C(=O)N(C)C
active: Potency [1] 63.7 µM | Potency [2] 14.3 µM
inactive: Potency [3] | Potency [4] | Potency [9] | Potency [6] | Potency [7]

CNC(=O)O/N=C(/CSC)C(C)(C)C
active: Potency [1] 1 µM | Potency [2] 0.142 µM | Potency [3] 11.2 µM
inactive: Potency [4] | Potency [5] | Potency [6] | Potency [7]

N#CN=C1SCCN1Cc1ccc(Cl)nc1
active: Potency [4] 39.9 µM
inactive: Potency [1] | Potency [2] | Potency [3] | Potency [9] | Potency [6] | Potency [7]

CCC(C)(C#N)N=NC(C)(C#N)CC (configuration not stated)
inactive: Potency [1] | Potency [2] | Potency [3] | Potency [4] | Potency [5] | Potency [8] | Potency [6] | Potency [7]

O=C1CCCCC1Cl (configuration not stated)
inactive: Potency [1] | Potency [2] | Potency [3] | Potency [4] | Potency [5] | Potency [6] | Potency [7]
active: Potency [8] 36 µM

[P]#[In]
inactive: Potency [1] | Potency [2] | Potency [3] | Potency [4] | Potency [5] | Potency [8] | Potency [6] | Potency [7]

ClCCN1CCCC1
inactive: Potency [1] | Potency [2] | Potency [3] | Potency [4] | Potency [5] | Potency [8] | Potency [6] | Potency [7]

C=CCCC#N
active: Potency [4] 38.9 µM
inactive: Potency [1] | Potency [2] | Potency [3] | Potency [5] | Potency [6] | Potency [7]

O=C(Cl)OCc1ccccc1
inactive: Potency [1] | Potency [2] | Potency [3] | Potency [4] | Potency [5] | Potency [6] | Potency [7]

CCNc1nc(NCC)nc(SC)n1
inactive: Potency [1] | Potency [2] | Potency [3] | Potency [4] | Potency [5] | Potency [6] | Potency [7]
active: Potency [8] 10 µM

ClCCCCl
inactive: Potency [1] | Potency [2] | Potency [3] | Potency [4] | Potency [5] | Potency [6] | Potency [7]
active: Potency [8] 23.9 µM

CCN[C@@H](C)Cc1ccccc1
inactive: Potency [1] | Potency [2] | Potency [3] | Potency [5] | Potency [8] | Potency [6] | Potency [7]
active: Potency [4] 6.28 µM

COc1cccc([C@@]2(O)CCCC[C@@H]2CN(C)C)c1
inactive: Potency [1] | Potency [2] | Potency [3] | Potency [9] | Potency [5] | Potency [8] | Potency [6] | Potency [7]

O=P(O)(O)c1ccccc1
inactive: Potency [1] | Potency [2] | Potency [3] | Potency [9] | Potency [5] | Potency [8] | Potency [6] | Potency [7]

C=CC1(C)OC(=O)N(c2cc(Cl)cc(Cl)c2)C1=O (configuration not stated)
active: Potency [9] 7.92 µM and 12.6 µM | Potency [8] 5.61 µM and 6.33 µM
inactive: Potency [1] | Potency [2] | Potency [3] | Potency [5]

CC#Cc1cc(C)nc(Nc2ccccc2)n1
active: Potency [9] 35.5 µM | Potency [5] 35.5 µM | Potency [8] 1.59 µM | Potency [7] 63.2 µM
inactive: Potency [1] | Potency [2] | Potency [3] | Potency [6]
